Source: PubChem BioAssay
The source made the active and inactive calls. Unless noted, the rule behind the calls is not given here.

Experiments:
[1] = compounds binding Alexa647 anti-His antibody – biochemical, small-molecule microarray, 635 nm fluorescence, artefact control for SMM control protein annotation, primary screen (AID 1128); conditions: higher = more signal;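 note: score merges feature fluorescence with signal-to-noise for each printed compound spot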
[2] = test system: Human papillomavirus type 1a E7 protein (residues 1-88); assay: HPV1a E7 small-molecule binders, primary screen, biochemical, small-molecule microarray, residues 1-88, 635 nm (AID 1129); conditions: small-molecule microarray binding, fluorescence 635 nm; higher = more signal
[3] = target: Focal adhesion kinase 1 (Homo sapiens) (UniProt Q05397); assay: PTK2 protein binding on printed compound slides – biochemical, small-molecule microarray, 635/667 nm fluorescence, BSA, DTT, primary screen (AID 1130); conditions: 635 nm fluorescence, higher = more signal;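 note: composite of spot emission at 667 nm and signal to noise over triplicate slides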
Focal adhesion kinase 1 (Homo sapiens), sequence (Q05397 whole entry, looked up): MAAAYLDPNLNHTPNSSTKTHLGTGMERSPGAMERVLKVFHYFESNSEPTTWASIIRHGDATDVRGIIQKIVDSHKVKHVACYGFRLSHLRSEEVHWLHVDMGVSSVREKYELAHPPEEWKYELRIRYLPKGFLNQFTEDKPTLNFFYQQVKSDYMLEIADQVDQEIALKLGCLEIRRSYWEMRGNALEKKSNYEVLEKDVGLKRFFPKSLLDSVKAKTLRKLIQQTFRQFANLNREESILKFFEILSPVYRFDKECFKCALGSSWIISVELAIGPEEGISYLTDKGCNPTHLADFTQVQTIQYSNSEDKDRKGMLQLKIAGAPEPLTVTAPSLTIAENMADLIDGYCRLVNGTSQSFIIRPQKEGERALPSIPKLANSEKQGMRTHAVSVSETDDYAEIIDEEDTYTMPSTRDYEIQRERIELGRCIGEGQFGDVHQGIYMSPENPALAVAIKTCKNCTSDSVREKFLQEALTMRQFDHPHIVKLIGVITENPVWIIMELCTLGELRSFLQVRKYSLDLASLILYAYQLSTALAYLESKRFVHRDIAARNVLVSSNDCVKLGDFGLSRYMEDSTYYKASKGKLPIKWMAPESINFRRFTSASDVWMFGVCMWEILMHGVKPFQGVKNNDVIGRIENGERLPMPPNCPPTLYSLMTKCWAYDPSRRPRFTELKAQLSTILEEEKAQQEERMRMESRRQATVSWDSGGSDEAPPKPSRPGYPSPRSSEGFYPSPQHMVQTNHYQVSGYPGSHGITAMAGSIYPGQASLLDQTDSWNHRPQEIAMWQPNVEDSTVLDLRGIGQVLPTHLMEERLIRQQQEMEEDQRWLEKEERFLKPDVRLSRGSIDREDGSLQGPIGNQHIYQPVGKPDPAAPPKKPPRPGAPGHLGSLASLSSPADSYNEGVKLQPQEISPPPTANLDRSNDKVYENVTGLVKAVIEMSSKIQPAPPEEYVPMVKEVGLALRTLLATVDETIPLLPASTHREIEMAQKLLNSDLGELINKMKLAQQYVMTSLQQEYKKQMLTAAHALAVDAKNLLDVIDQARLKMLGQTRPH

[4] = test system: Fibrinogen (Alexa647-labelled); assay: Alexa647-fibrinogen binding to printed small molecules – biochemical, small-molecule microarray, 635/667 nm fluorescence, artefact control for SMM control-protein annotation, profiling panel (AID 1131); conditions: fibrinogen-A647 binding fluorescence, higher = more signal;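 note: z-score merges 667 nm fluorescence with per-spot signal-to-noise over triplicate slides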
[5] = target: Follistatin (Homo sapiens) (UniProt P19883); assay: FST protein binding to printed compounds – biochemical, small-molecule microarray, 635/667 nm fluorescence, primary screen (AID 1132); conditions: 635 nm fluorescence, higher = more signal
Follistatin (Homo sapiens), sequence (P19883 whole entry, looked up): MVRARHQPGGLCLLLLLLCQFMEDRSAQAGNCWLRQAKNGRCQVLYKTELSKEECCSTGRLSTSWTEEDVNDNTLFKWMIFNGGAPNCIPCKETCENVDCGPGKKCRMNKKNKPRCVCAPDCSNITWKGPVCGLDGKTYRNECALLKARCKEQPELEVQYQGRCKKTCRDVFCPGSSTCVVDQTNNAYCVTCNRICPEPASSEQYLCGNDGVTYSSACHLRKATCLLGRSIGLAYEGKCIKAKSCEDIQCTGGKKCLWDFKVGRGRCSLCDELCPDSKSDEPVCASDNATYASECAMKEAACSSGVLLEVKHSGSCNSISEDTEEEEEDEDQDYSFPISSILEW

[6] = target: Fibroblast growth factor 2 (Homo sapiens) (UniProt P09038); assay: basic fibroblast growth factor binding to printed compounds – biochemical, small-molecule microarray, 635/667 nm fluorescence, primary screen (AID 1133); conditions: FGF2, fluorescence 635/667, higher = more signal
Fibroblast growth factor 2 (Homo sapiens), sequence (P09038 whole entry, looked up): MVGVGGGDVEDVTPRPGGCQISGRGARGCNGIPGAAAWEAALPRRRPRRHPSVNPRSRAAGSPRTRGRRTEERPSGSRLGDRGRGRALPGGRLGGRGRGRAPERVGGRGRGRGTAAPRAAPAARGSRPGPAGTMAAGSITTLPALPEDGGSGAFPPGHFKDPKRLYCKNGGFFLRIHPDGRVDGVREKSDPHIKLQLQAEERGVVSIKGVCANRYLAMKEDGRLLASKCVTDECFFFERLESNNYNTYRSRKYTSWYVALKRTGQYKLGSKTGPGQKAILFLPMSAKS

[7] = JC-1 mitochondrial potential readout, lung cancer cells – cell-based, A549, JC-1 fluorescence, basal, 24 h, 100 nL, profiling panel (AID 1138); conditions: higher = more signal;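 note: A549 lung adenocarcinoma cells under basal conditions with no added stimulus; test concentration not given here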
Lefty1 = Lefty1 protein binding to printed compounds – biochemical, small-molecule microarray, 635/667 nm fluorescence, primary screen (AID 1139); conditions: fluorescence 635/667, higher = more signal
[8] = test system: wheat germ agglutinin (Triticum aestivum), Alexa647-labelled; assay: Alexa647-WGA lectin binding to printed small molecules – biochemical, small-molecule microarray, 635/667 nm fluorescence, artefact control for SMM control-protein annotation, profiling panel (AID 1140); conditions: WGA-A647 binding, 635 nm fluorescence, higher = more signal;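 note: score merges 667 nm feature emission with signal to noise over triplicate slides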
[9] = target: Luciferin 4-monooxygenase (Photinus pyralis) (UniProt P08659); assay: inhibition of purified Photinus pyralis luciferase – biochemical, luminescence, purified enzyme, 2006 set, primary screen (AID 1141); conditions: purified firefly luciferase, SteadyGlo luminescence, 30 min; higher = more signal, called active from +8 up or from −8 down;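 note: cell-free assay with purified firefly luciferase at 100 ng per well in PBS; test concentration not given here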
Luciferin 4-monooxygenase (Photinus pyralis), sequence (P08659 whole entry, looked up): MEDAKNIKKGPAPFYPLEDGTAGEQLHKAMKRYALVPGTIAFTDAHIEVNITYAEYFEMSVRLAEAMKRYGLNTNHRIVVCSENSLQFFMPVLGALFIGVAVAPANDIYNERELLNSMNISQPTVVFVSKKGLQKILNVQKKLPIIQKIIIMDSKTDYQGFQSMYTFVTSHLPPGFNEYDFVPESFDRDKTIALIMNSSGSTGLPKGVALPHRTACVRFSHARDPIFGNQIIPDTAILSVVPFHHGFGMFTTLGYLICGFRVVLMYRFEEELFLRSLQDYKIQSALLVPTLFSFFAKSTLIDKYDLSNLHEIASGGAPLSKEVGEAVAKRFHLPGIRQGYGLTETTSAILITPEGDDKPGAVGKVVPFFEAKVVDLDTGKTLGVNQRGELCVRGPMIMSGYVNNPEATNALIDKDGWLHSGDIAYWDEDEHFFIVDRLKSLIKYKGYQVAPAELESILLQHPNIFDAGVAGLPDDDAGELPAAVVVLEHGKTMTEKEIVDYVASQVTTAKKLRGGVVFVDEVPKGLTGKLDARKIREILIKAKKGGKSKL

[10] = test system: Wnt5a (protein binding on small-molecule microarray); assay: small molecules binding Wnt5a protein – biophysical, small-molecule microarray, 635/667 nm fluorescence, primary screen (AID 1142); conditions: 635 nm fluorescence, higher = more signal;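 note: fluorescence read at 667 nm with signal to noise per printed feature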
[11] = ATP-based viability of Huh7 replicon cells – cell-based, CellTiter-Glo luminescence, basal, 48 h, cytotoxicity control for HCV replication inhibitor project, primary screen (AID 1143); conditions: higher = more signal, called active from +8 up or from −8 down;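 note: Huh7 hepatoma cells carrying a hepatitis C replication reporter with no stimulus; test concentration not given here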
[12] = Pseudomonas biofilm growth suppression – PAO1 strain, BacTiter-Glo luminescence, LB-PBS, primary screen (AID 1144); conditions: P. aeruginosa PAO1 biofilm, 12 h, higher = more signal
[13] = basal CRE-LacZ reporter activity in PC12 – cell-based, unstimulated, primary screen (AID 1145); conditions: no forskolin, luminescence, 4.5 h, higher = more signal, called active from +8 up or from −8 down
[14] = forskolin-driven CRE-LacZ activity in PC12 – cell-based, CRE-LacZ reporter, forskolin-stimulated, primary screen (AID 1146); conditions: luminescence, 4.5 h, higher = more signal, called active from +8 up or from −8 down;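 note: PC12 cells with 6xCRE LacZ reporter stimulated by forskolin 10 µM; beta-galactosidase reporter signal reflecting CREB driven transcription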
[15] = target: Streptavidin (Streptomyces avidinii) (UniProt P22629); assay: compounds binding control protein streptavidin – biophysical, small-molecule microarray, 635/667 nm fluorescence, artefact control for SMM compound annotation, primary screen (AID 1147); conditions: higher = more signal;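 note: signal reflects streptavidin binding to arrayed compounds as a control protein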
Streptavidin (Streptomyces avidinii), sequence (P22629 whole entry, looked up): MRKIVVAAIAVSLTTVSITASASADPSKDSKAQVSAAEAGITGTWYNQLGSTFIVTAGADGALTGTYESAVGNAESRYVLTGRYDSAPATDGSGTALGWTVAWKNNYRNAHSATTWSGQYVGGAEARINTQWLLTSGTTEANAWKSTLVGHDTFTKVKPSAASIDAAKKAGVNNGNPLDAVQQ

[16] = probe aInhba binding on compound microarray – biochemical, small-molecule microarray, 635/667 nm fluorescence, primary screen (AID 1148); conditions: higher = more signal;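 note: score merges 667nm spot fluorescence with signal-to-noise for antibody binding to printed compounds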
Torsin-1A (Homo sapiens) [17] = target: Torsin-1A (Homo sapiens) (UniProt O14656); assay: TOR1A wild-type binding on microarray – cell lysate, small-molecule microarray, lysate, 635/667 nm, primary screen (AID 1149); conditions: COS7 hTOR1A-WT lysate, 635 nm fluorescence, higher = more signal
Torsin-1A (Homo sapiens), sequence (O14656 whole entry, looked up): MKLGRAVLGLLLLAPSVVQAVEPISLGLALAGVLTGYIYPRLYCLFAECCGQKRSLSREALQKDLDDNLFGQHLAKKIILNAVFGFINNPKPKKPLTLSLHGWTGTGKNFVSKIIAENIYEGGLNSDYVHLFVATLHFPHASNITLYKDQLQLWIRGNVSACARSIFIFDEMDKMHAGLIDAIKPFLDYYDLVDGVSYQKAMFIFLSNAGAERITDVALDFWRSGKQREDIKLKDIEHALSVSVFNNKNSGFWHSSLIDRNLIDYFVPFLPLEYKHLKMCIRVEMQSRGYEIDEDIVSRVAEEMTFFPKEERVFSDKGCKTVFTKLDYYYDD

Torsin-1A (Homo sapiens) [18] = target: Torsin-1A (Homo sapiens) (UniProt O14656); assay: torsin A mutant lysate binding on microarrays – cell lysate, small-molecule microarray, COS7 lysate, 635/667 nm fluorescence, primary screen (AID 1150); conditions: COS7 hTOR1A mutant lysate, 635 nm fluorescence, higher = more signal;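 note: score pools 667 nm emission and signal to noise measuring lysate protein binding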
[19] = test system: Sonic hedgehog protein (Shh); assay: Sonic hedgehog microarray binding compounds – biochemical, small-molecule microarray, 635/667 nm fluorescence, primary screen (AID 1151); conditions: 635 nm fluorescence, higher = more signal;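 note: Shh protein binding to compounds spotted on small-molecule microarray slides; score combines spot fluorescence intensity with signal-to-noise across triplicate slides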

Row | SMILES | composite z-score [1] | composite z-score [2] | composite z-score [3] | composite z-score [4] | composite z-score [5] | composite z-score [6] | z-score [7] | composite z-score (Lefty1) | composite z-score [8] | z-score [9] | composite z-score [10] | z-score [11] | z-score [12] | z-score [13] | z-score [14] | composite z-score [15] | composite z-score [16] | composite z-score (Torsin-1A (Homo sapiens) [17]) | composite z-score (Torsin-1A (Homo sapiens) [18]) | composite z-score [19]
1 | NC(=O)NCC#Cc1ccc2c(c1)[C@]1(C(=O)N2)[C@H](c2ccc(O)cc2)N2[C@H](c3ccccc3)[C@H](c3ccccc3)OC(=O)[C@H]2[C@@H]1C(=O)N1CCN(c2ncccn2)CC1 | 1.05 | 0.855 | -0.75 | 0.486 | 0.743 | -0.0346 | -1.1 | -0.112 | 0.297 | -1.43 (inactive) | 0.0724 | 0.449 (inactive) | 0.185 (inactive) | 1.21 (inactive) | 0.128 (inactive) | 0.0219 | 0.181 | -0.219 | 0.412 | -0.37
2 | COc1ccc([Si](C)(C)[C@H]2[C@H](CC(=O)N(CCO)Cc3ccccc3)O[C@@]3(C(=O)N(Cc4cccc(N5C(=O)c6cccc7cccc5c67)c4)c4ccccc43)[C@@H]2C)cc1 | 1.07 | 1.09 | 0.324 | 0.281 | 0.76 | 1.27 | -0.203 | 0.834 | 0.862 | -1.19 (inactive) | 0.353 | -4.87 (inactive) | -0.188 (inactive) | 1.09 (inactive) | -1.14 (inactive) | 0.544 | -0.101 | 0.871 | 0.27 | 1.61
3 | C=CC[C@]1(C(=O)O)N=C(c2ccc(OCCCO)cc2)O[C@H]1c1ccccc1CN=[N+]=[N-] | 0.518 | -0.583 | 0.174 | -0.276 | 0.349 | -0.39 | 0.00796 | -0.316 | 0.184 | -0.893 (inactive) | 0.0194 | 0.101 (inactive) | 0.874 (inactive) | 0.274 (inactive) | -0.0119 (inactive) | -0.0336 | -0.108 | 0.0499 | 0.416 | -0.0799
4 | C=C(CCCC)/C(=C/C[C@H](OC(C)=O)c1ccc(CO)o1)c1cc(C(=O)OC)ccc1OC | 0.683 | 0.596 | 0.0945 | 0.579 | 1.29 | 0.708 | -0.925 | 1.42 | 0.789 | -1.45 (inactive) | 0.244 | -3.43 (inactive) | -0.193 (inactive) | 0.709 (inactive) | 0.0467 (inactive) | 0.772 | 0.0622 | 0.206 | -0.0953 | 1.53
5 | CCCCC(=C=CC[C@H](O)c1ccccc1OCCO)C[C@H](O)c1cc(Cl)cc(Cl)c1O | 1.02 | 0.955 | 0.305 | 0.517 | 0.698 | 0.28 | -0.343 | 0.249 | 0.0162 | -1.27 (inactive) | 0.121 | -0.433 (inactive) | -0.0417 (inactive) | 7.91 (inactive) | 1.57 (inactive) | -0.18 | -0.0471 | 0.873 | 0.234 | 0.66
6 | O=C1OCC=C[C@H]2OC34C=CCN(c5ccc(Cl)cc5)C(=O)[C@H]3N(CCCO)C(=O)[C@@H]4[C@@H]12 (stereo not given in full) | -0.562 | -0.799 | 0.29 | -1.02 | -0.706 | -0.708 | -0.353 | -0.672 | -0.748 | -0.429 (inactive) | -0.329 | -2.14 (inactive) | -0.288 (inactive) | 1.28 (inactive) | 0.245 (inactive) | -1.47 | -0.15 | 0.626 | -2.06 | -0.629
7 | CCCCCN1CC=CC23O[C@@H]4C=CCCOC(=O)C4[C@H]2C(=O)N(CCCO)[C@@H]3C1=O (stereo not given in full) | 0.199 | -0.388 | -0.572 | -0.677 | -0.182 | -0.311 | -0.891 | -0.364 | 0.0083 | 0.126 (inactive) | -0.309 | -2.45 (inactive) | -1.06 (inactive) | -0.492 (inactive) | -0.285 (inactive) | -0.559 | -0.128 | -0.0271 | -1.09 | 0.4
8 | CN(C)CCCC[C@@H]1NC(=O)[C@H]2C[C@@H](C(=O)NCCCCCNC(=O)CS)[C@@H](c3ccc(O)cc3)N2C1=O | 0.504 | -0.54 | -0.0308 | -0.293 | 0.756 | 0.421 | 0.64 | -0.78 | -0.128 | -1.25 (inactive) | -0.22 | -0.0046 (inactive) | -0.315 (inactive) | 0.683 (inactive) | -0.0503 (inactive) | -0.175 | -0.208 | -0.217 | 0.239 | 0.0878
9 | Cc1cccc(/C=C/C=O)c1 | -0.109 | -0.115 | 0.0048 | 0.458 | 0.198 | -0.163 | 0.538 | -0.119 | 0.718 | -0.953 (inactive) | -0.0267 | 0.585 (inactive) | 0.16 (inactive) | 0.0924 (inactive) | -0.0647 (inactive) | 1.04 | -0.0963 | -0.782 | -0.295 | 0.0638
10 | CCCCC(=O)N(Cc1ccccc1F)[C@@H]1CC(C(=O)NCCO)=C[C@H](Oc2c(I)cc(CO)cc2OC)[C@H]1O | 1.28 | 1.25 | 1.38 | 0.96 | 1.51 | 2.04 | -1.47 | 1.58 | 0.736 | 1.57 (inactive) | 1.91 | -2.1 (inactive) | -0.43 (inactive) | 0.673 (inactive) | 0.377 (inactive) | -0.291 | 0.0541 | 1.68 | 0.769 | 2.45
